Data as given in PubChem BioAssay (NCATS).
Records with an inconclusive call do not appear. The call rests on the fitted dose curve; in most records, active means well fitted curve in either direction with a large enough effect (not every such curve was filed as active); inconclusive means small, poorly fitted or top-dose-only effect, or another doubt; inactive means flat fitted curve, though single readings scatter.

test: Stat Signaling Pathway (AID 446); conditions: ME-180 (cervical carcinoma) SIE beta-lactamase reporter, IL-6 stimulated, 5 h; at 17.2 µM (top of the series) unless noted;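 further: SIE-controlled beta-lactamase reporter measured as 460/530 nm FRET emission ratio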
In short: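 FRET read-out (405 nm excitation, 460/530 nm emission) of a beta-lactamase reporter under a STAT-inducible element in ME-180 cervical carcinoma cells. Cells with compound receive 40 pM IL-6 for 5 h. Values are normalised to AC90 stimulation and AC90 JAK-inhibitor controls.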
On the % scale 0 is the no-effect control and ±100 the full control effect.

activity, negative = inhibition, inactive:
CC(C)(C)C1=Nn2c(nnc2-c2ccco2)SC1 8.01%
CN1C(=O)c2c(sc3c2CCCC3)NC1c1ccccc1O (stereo not given) -25.9%
CCN(CC)CCCN1C(=O)C(=O)/C(=C(/O)c2ccc(Cl)cc2)C1c1ccccn1 (stereo not given) -0.716%
COc1ccc(OC)c(C2=Nn3c(nnc3C3CCCCC3)SC2)c1 -1.6%
CC(=O)C1=C(NC(=O)c2ccccc2F)C[C@@H]2[C@H]1C2(C)C 18.8%
CC(=O)Nc1ccc(Oc2ccc3nc(C)[nH]c3c2)cc1 -5.58%
COc1cccc(OC)c1-c1nn2c(-c3ccccc3Cl)nnc2s1 -3.22%
COc1cc(C2Nc3cccc4cccc(c34)N2)cc(OC)c1OC(C)=O 9.71%
COc1cccc(/C(O)=C2\C(=O)C(=O)N(c3ccccn3)C2c2ccccc2OC)c1 (stereo not given) 1.49%
CC12CN3CC(C)(CN(C1)C3c1ccc(Cl)cc1Cl)C2O (stereo not given) 3.23%
COc1ccc(-c2ncncc2-c2csc(C)n2)c(O)c1 0.893%
COc1ccccc1N1CCN(C2CCN(C(=O)c3cccs3)CC2)CC1 19.6%
CSC1=C(C#N)C(C)CC(=O)N1 (stereo not given) 3.87%
N#Cc1nc(-c2cccs2)oc1NCCc1ccccc1 -12.8%
COC(=O)C(NC(=O)c1ccco1)(Nc1nc(C)cs1)C(F)(F)F (stereo not given) -2.51%
CCOC(=O)CSc1nc(NC#N)nc(N(CC)CC)n1 -5.41%
CCOc1nnnc2c1sc1nc(N3CCOCC3)c3c(c12)CC(C)(C)OC3 -9.58%
C1CNCCNCCCNCCNC1 -11.5%
Cc1ccc(C(=O)NCC(C)(C)O)cc1 12.1%
CCC(=O)O[C@@H]1CC(=O)O[C@H](C)CC=CC=C[C@@H](O)[C@H](C)C[C@H](CC=O)[C@H](O[C@H]2O[C@H](C)[C@@H](O[C@H]3C[C@@](C)(O)[C@@H](OC(=O)CC)[C@H](C)O3)[C@H](N(C)C)[C@H]2O)[C@H]1OC -1.1%
C=CCNc1nc(-c2cccc(OC)c2O)nc2ccccc12 -11.9%
O=C(CNC1=NCCC1)c1ccc2c(c1)OCCO2 -3.23%
CCCC(=O)Nc1sc2c(c1C#N)CCCC2 8.33%
COc1ccc(C(=O)Nc2nc(N)n(-c3ccccc3)n2)cc1OC 1.75%
COC(=O)c1ccc(Cn2c(O)c(N=O)c3ccccc32)o1 3.14%
C=CCn1c(-c2ccc(OC)c(OC)c2)n[nH]c1=S -10.7%
CCOC(=O)C1CSc2[nH]c(=O)sc2C1c1ccccc1 (stereo not given) -1.01%
COC(=O)CSc1nc(C)c(C(C)=O)cc1C#N 7.71%
Cc1c(C(=O)O)c(=S)sn1CCOc1ccccc1 5.37%
Cn1ncc2c(Nc3ccccc3Br)ncnc21 -3.41%
CCOC(=O)COn1c(=O)c(-c2ccc(OC)c(OC)c2)[n+]([O-])c2ccccc21 4.19%
CC(=O)c1cc2c(=O)c3ccccc3oc2nc1C 7.33%
O=C(OCC#CCSc1nnc(-c2ccccc2)o1)c1cccs1 -1.99%
O=C(NCC(F)(F)F)Nc1nnc(C(F)(F)F)s1 -4.37%
CCCCOc1ccccc1P(=O)(O)CP(=O)(c1ccccc1)c1ccccc1 -14.9%
Cc1cc(=O)oc(C)c1C(=O)NCC1CCCO1 (stereo not given) 1.38%
CN1CCN(Cc2c(O)c(Cl)cc3c(-c4ccccc4)cc(=O)oc23)CC1 -7.42%
COc1ccc(C(C)=O)cc1CSCCC(=O)O 15.2%
O=C(c1coc(=O)c(Br)c1)N1CCOCC1 1.69%
COC(=O)CN(c1nc(C)cc(OC)n1)S(=O)(=O)c1ccccc1 8.46%
